# Shown are actives, neighbours in structure and some others; about 5.7% of the full set was active somewhere.
# hgDAF12 agonist: H. glycines DAF-12 receptor agonists, primary screen, cell-based, luminescence, HEK293, GAL4 fusion, UAS-luciferase; Nuclear hormone receptor DAF-12 (Heterodera glycines), GAL4 fusion; HEK293 GAL4-hgDAF12 UAS-luciferase reporter, agonist luminescence; normalized to butyrate control; activation, % at 6.8 µM; actives 1.8% (n = 370,000); AID 687014, 2013;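 active = activation above a cutoff set at the mean of all screened compounds plus 3 SD, cut at about 10% in these data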;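 note: 0% = DMSO wells and 100% = sodium butyrate wells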
# DAX1 inh-1: DAX1 (NR0B1) inhibitors, primary screen, cell-based, HEK293, Gal4-DAX1, luciferase luminescence | Nuclear receptor subfamily 0 group B member 1 (Homo sapiens), P51843 | inhibition, % at 6.75 µM | AID 504766, 2011 | HEK293 Gal4-DAX1 luciferase reporter | actives 0.99% (n = 340,000);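 active = inhibition above the mean over all tested compounds plus 3 SD, cut at about 4.2% in these data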;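 note: 0% = DAX1-transfected cells with DMSO and 100% = empty-vector control cells with DMSO; inhibition shows as a rise in luminescence from relieved DAX1 repression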
# Target sequence (P51843 207-470 limits assumed): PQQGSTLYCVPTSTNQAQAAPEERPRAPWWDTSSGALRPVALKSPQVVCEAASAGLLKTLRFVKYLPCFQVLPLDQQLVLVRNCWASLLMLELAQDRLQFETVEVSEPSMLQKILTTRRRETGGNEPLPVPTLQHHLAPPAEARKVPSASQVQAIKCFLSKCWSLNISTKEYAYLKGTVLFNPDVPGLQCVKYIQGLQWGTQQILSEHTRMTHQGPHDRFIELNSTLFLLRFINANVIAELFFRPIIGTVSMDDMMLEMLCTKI
# hcDAF-12 act: H. contortus DAF-12 nuclear receptor activators, primary screen, cell-based, luminescence, HEK293, lit1-tk-luc reporter. HEK293 hcDAF-12 lit1-tk-luc reporter; 0% DMSO, 100% Δ7-dafachronic acid. activation, % at 6.8 µM. actives 1.4% (n = 370,000);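 active = activation above the mean of all tested compounds plus 3 SD, cut at about 5.5% in these data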;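 note: 100% = response to 3 µM Δ7-dafachronic acid high control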
# AHR activator: AHR activators, primary screen, cell-based, luminescence, luciferase reporter, human; Aryl hydrocarbon receptor (Homo sapiens), P35869; AHR-responsive luciferase reporter cells; activation, % at 5 µM; actives 2.5% (n = 320,000); in the data active = activation above about 47%;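 note: 0% = vehicle wells and 100% = reference agonist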
# DAX1 inh-2: DAX1 (NR0B1) inhibitors on StAR promoter, primary screen, cell-based, luminescence, SF-1 (NR5A1), full-length DAX-1; HEK293T StAR-luciferase reporter, SF-1/DAX-1 repression relief; inhibition, % at 6.8 µM; actives 1.1% (n = 370,000); AID 652010, 2013;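 active = inhibition above the mean over all tested compounds plus 3 SD, cut at about 3.6% in these data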;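 note: 0% = DAX-1 cells with DMSO and 100% = cells lacking DAX-1 with DMSO; higher inhibition means more luminescence from relief of DAX-1 repression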
# ssDAF-12 act: S. stercoralis DAF-12 nuclear receptor activators, primary screen, cell-based, luminescence, HEK293, GRIP1 co-expression, lit1-tk-luc; Nuclear hormone receptor DAF-12 (Strongyloides stercoralis); HEK293 ssDAF-12/GRIP1 lit1-tk-luc reporter; % of 3 µM dafachronic acid response; activation, % at 6.8 µM; actives 1% (n = 370,000);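 active = activation above the mean over all tested compounds plus 3 SD, cut at about 0.9% in these data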;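 note: 0% = DMSO-only wells and 100% = 3 µM delta7-dafachronic acid wells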
# DAX1 inh confirm: DAX1 (NR0B1) inhibitors relieving SF-1 repression, confirmation, cell-based, luminescence, HEK293T, full-length DAX-1, SF-1 activated StAR promoter. shares compounds with DAX1 inh-2. HEK293T StAR-promoter luciferase reporter, SF-1/DAX-1 repression. inhibition, % at 6.8 µM. actives 87% (n = 2,400). AID 652134, 2013;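 active = inhibition above the average of every tested compound plus 3 SD, cut at about 3.8% in these data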;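 note: 0% = DAX-1 cells with DMSO and 100% = no DAX-1 control cells with DMSO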
# SF1 mutant ctr: StAR reporter signal changes without DAX1, counter-screen for DAX1 inhibitor project, cell-based, luminescence, AF-2 mutant SF-1, transactivation; shares compounds with DAX1 inh-2; HEK293 StAR-luciferase, SF-1 AF2 mutant; inhibition, % at 6.8 µM; actives 78% (n = 2,400); AID 652136, 2013;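 active = inhibition above the mean of all tested compounds plus 3 SD, cut at about 3% in these data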;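 note: 0% = DAX-1 transfected cells with DMSO and 100% = cells without DAX-1 with DMSO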
# LXRb hcDAF ctr: LXR agonists, Gal4 luciferase reporter, confirmation, counter-screen for hcDAF-12 agonist project, cell-based, luminescence, HEK293, H. contortus campaign. shares compounds with hcDAF-12 act. HEK293 Gal4-LXR tk-luc reporter, 24 h; normalized: DMSO 0%, positive control 100%. activation, % at 6.8 µM. 3,400 tested, under 10 active;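 active = mean percent activation of the reporter above a cutoff set as the average over tested compounds plus their standard deviation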
# Target sequence (P55055 whole entry, looked up, the tested form may be a part): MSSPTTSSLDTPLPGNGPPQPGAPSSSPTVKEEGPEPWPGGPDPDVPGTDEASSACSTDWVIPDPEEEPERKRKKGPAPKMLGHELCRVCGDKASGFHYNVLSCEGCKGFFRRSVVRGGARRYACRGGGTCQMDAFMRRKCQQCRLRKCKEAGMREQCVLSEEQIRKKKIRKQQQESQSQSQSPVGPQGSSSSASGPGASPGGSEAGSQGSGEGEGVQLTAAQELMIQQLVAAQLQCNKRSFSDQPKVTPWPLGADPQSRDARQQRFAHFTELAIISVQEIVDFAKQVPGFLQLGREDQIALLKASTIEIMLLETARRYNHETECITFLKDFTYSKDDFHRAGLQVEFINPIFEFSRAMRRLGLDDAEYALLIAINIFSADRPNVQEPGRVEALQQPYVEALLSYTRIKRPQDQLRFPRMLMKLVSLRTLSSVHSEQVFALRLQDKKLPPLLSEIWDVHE
# hcDAF12 ag: H. contortus DAF-12 receptor agonists, confirmation, cell-based, luminescence, HEK293, lit1-tk-luc, triplicate | shares compounds with hcDAF-12 act | HEK293 hcDAF-12 lit1-tk-luc reporter; % of Δ7-dafachronic acid response | activation, % at 6.8 µM | actives 61% (n = 3,400) | AID 743032, 2013;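 active = mean activation across triplicate tests above the threshold derived from the earlier primary screen, cut at about 5.5% in these data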;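 note: 0% = DMSO only wells and 100% = 3 µM Δ7-dafachronic acid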
# hgDAF12 conf: H. glycines DAF-12 receptor agonists, confirmation, cell-based, luminescence, HEK293, GAL4-LBD fusion. actives 80% (n = 3,300). activation, % at 6.8 µM. shares compounds with hgDAF12 agonist. HEK293 GAL4-hgDAF12 luciferase reporter, agonist mode; percent of butyrate response. AID 743050, 2013;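 active = mean activation over triplicate wells above the hit cutoff derived from the earlier primary screen, cut at about 11% in these data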;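 note: 0% = DMSO low control and 100% = 2 mM sodium butyrate high control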
# LXR ag 2: LXR agonists, Gal4 luciferase reporter, confirmation, counter-screen for hgDAF-12 agonist project, cell-based, luminescence, HEK293, H. glycines campaign; 24 h; activation, % at 6.8 µM; 3,300 tested, under 10 active; shares compounds with hgDAF12 agonist;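 active = mean activation of the triplicate above a set limit carried over from the primary screen, none filed active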
# Active calls of the source: *; nt = not tested or not shown.
SMILES,hgDAF12 agonist,DAX1 inh-1,hcDAF-12 act,AHR activator,DAX1 inh-2,ssDAF-12 act,LXRb hcDAF ctr,hcDAF12 ag,others
Cc1ccc2nc(-c3ccc(NC(=O)C(C)N4C(=O)c5ccccc5C4=O)cc3)sc2c1 (stereo not given),21*,3,8.6*,6,6.2*,1,1,5,DAX1 inh confirm=8.8*;SF1 mutant ctr=5.8*;hgDAF12 conf=13*;LXR ag 2=1
O=S(=O)(c1cccc2ccccc12)N1CCC2CC1c1cc(Cl)ccc12 (stereo not given),2,0,-1,nt,1,-1,nt,nt,
Cc1ccc2nc(-c3ccc(F)cc3)c(Cc3ccccc3C(F)(F)F)n2c1,14*,nt,5,nt,4.7*,1.7*,nt,nt,DAX1 inh confirm=2;SF1 mutant ctr=4.6*;hgDAF12 conf=6;LXR ag 2=0
CC(C)(C)NC(=O)C(c1cc2ccccc2o1)n1c(-c2ccc(-c3ccccc3)cc2)nc2ccccc21 (stereo not given),25*,nt,21*,nt,10*,4.8*,2,25*,DAX1 inh confirm=13*;SF1 mutant ctr=9.6*
COc1cc(SC)ccc1C(=O)Nc1ccc(C)cc1,18*,7.1*,14*,25,5.5*,2.1*,2,13*,DAX1 inh confirm=13*;SF1 mutant ctr=9.9*;hgDAF12 conf=20*;LXR ag 2=1
CC(C)C(=O)N1CCN(c2ccccc2NC(=O)c2ccco2)CC1,-1,-1,0,-1,0,-1,nt,nt,
O=C(COC(=O)/C=C/c1ccc([N+](=O)[O-])cc1)Nc1ccc(F)cc1,1,0,0,2,-1,-1,nt,nt,
COc1ccc(OC)c(CNn2c(-c3ccccc3F)nc3ccccc3c2=O)c1,-2,0,-3,20,-1,0,nt,nt,
CCCC(=O)N1CCCC(c2cc(C(=O)Nc3ccc4c(c3)OCO4)no2)C1 (stereo not given),18*,nt,3,nt,4.7*,-1,nt,nt,DAX1 inh confirm=4.4*;SF1 mutant ctr=2;hgDAF12 conf=13*;LXR ag 2=1
O=C(CSc1nc(=O)n2ccccc2n1)N1CCN(c2ccccc2)CC1,-2,-1,-2,1,-1,-1,nt,nt,
C[C@@H]1ON(C)[C@H]2C[C@H]3c4cc(-c5ccc6c(c5)OCO6)ccc4CCN3C[C@@H]12,0,nt,-2,nt,0,0,nt,nt,
CCCN1CCN(CCCNC(=O)C(CC)n2nc(C)c3sc4ccccc4c3c2=O)CC1 (stereo not given),1,1,2,-2,5.3*,-1,nt,nt,DAX1 inh confirm=3;SF1 mutant ctr=4.3*
CC1(C)CC(NC(=S)NCc2ccc3c(c2)OCO3)CC(C)(C)N1,nt,nt,nt,1,nt,nt,nt,nt,
Cc1ccc(C)c(NC(=O)CN(C)C(=O)C2=NNC(=O)CC2)c1,0,0,0,2,1,-1,nt,nt,
CCC(C)c1ccc(NC(=O)c2cccs2)cc1 (stereo not given),19*,0,8.2*,2,7.2*,1.7*,2,7.8*,DAX1 inh confirm=19*;SF1 mutant ctr=6.4*;hgDAF12 conf=20*;LXR ag 2=1
C/C(CC(=O)Nc1ccc2c(c1)OCCO2)=N\NC(=O)c1ccccn1,15*,1,6.2*,5,6.4*,0,nt,nt,DAX1 inh confirm=1;SF1 mutant ctr=-1;hgDAF12 conf=7;LXR ag 2=0
CCC1(CC)NC(=O)N(CC(=O)NCc2ccc3c(c2)OCO3)C1=O,1,0,-2,3,1,0,nt,nt,
CC(=O)c1cccc(CN2CCN(Cc3ccccc3)C(CCO)C2)c1 (stereo not given),0,0,-1,0,0,-1,nt,nt,
CCCCn1c(N)c(N(CC(C)C)C(=O)CSc2nnc(C)n2-c2ccccc2)c(=O)[nH]c1=O,1,0,0,nt,-1,-1,nt,nt,
CCOc1ccc(-c2c[n+]3c(n2-c2ccccc2)CCCCC3)cc1,-10,-5,-5,0,-3,-2,nt,nt,
O=C(CSc1ccccc1)Nc1ccc2c(c1)OCCO2,15*,3,6,0,11*,1.0*,nt,nt,DAX1 inh confirm=14*;SF1 mutant ctr=7.5*;hgDAF12 conf=15*;LXR ag 2=1
COC(=O)[C@]12C[C@H](CC(=O)NCCc3ccccc3OC)C(=O)N(Cc3ccc(Cl)cc3Cl)C1=C[C@H](COCc1ccccc1)O[C@@H]2C,0,nt,-4,nt,-3,-2,nt,nt,
CCOc1cc2c(cc1OCC)C(c1ccc(F)cc1)NCC2 (stereo not given),0,0,-1,3,0,0,nt,nt,
Cc1cc(NC(=O)CSc2ccc(-c3nc4cc(C)c(C)cc4[nH]3)cn2)no1,nt,2,nt,21,nt,nt,nt,nt,
CC1(C)CC(=O)c2c(O)cc(OCc3ccc(Br)cc3)cc2O1,14*,4,5,12,4.6*,0,nt,nt,DAX1 inh confirm=13*;SF1 mutant ctr=8.9*;hgDAF12 conf=9;LXR ag 2=1
COc1ccc(-c2ccccc2NC(=O)C2CCCN(Cc3ccc(C)o3)C2)cc1 (stereo not given),4,1,0,7,0,-2,nt,nt,
O=S1(=O)N[C@H](Cc2ccccc2)COc2cc(N3CCCC3)ccc21,-1,nt,-2,nt,1,-1,nt,nt,
CN(C)c1ccc(N=Nc2ccc3ncccc3c2)cc1,20*,5.8*,6.0*,nt,9.3*,1.5*,nt,nt,DAX1 inh confirm=22*;SF1 mutant ctr=7.3*;hgDAF12 conf=21*;LXR ag 2=1
COc1cc(SC)ccc1C(=O)Nc1ccc2c(c1)OCO2,20*,9.4*,8.9*,nt,7.8*,1.4*,2,6.3*,DAX1 inh confirm=9.7*;SF1 mutant ctr=6.2*;hgDAF12 conf=16*;LXR ag 2=1

# Assay outcomes as filed in PubChem.
